Bioassay records: PubChem BioAssay, several laboratories
WT yeast gro inh = growth inhibition of WT strain, primary screen, mitochondrial fusion inhibitor project, WT and mutant strains, chemical genetic; mitochondrial fusion phenotypic screen; inhibition, % at 10 µM; actives 2.1% (n = 190,000); in the data active = inhibition above about 58%; tested in S. cerevisiae
L major viab = Leishmania major promastigote growth inhibition, primary screen | Leishmania major promastigotes, resazurin fluorescence viability | inhibition, % at 10 µM | actives 9% (n = 200,000) | AID 1063, 2008; in the data active = inhibition above about 50%;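 also: promastigotes grown with compound for 44 hours at 28 °C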
RAM inhibit = inhibitors of the yeast RAM network, primary screen, dse1pr::URA3 reporter, 5-FOA selection; inhibition, % at 50 µM; S. cerevisiae dse1pr::URA3 reporter, 5-FOA growth OD615, 2 d; analog-sensitive cbk1-as2 kinase mutant strain; actives 1.8% (n = 190,000); AID 868, 2007;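 active = inhibition above a set limit, 3 SD over mean compound inhibition, cut at about 8.4% in these data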;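 also: 0% = DMSO-only wells with no growth and 100% = 10 µM 1-NA-PP1 full growth; inhibition rescues growth on 5-FOA so higher OD means more RAM inhibition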
CHOP inh = inhibitors of CHOP promoter induction, primary screen, cell-based, unfolded protein response, luciferase reporter | CHO-K1 CHOP-promoter luciferase, tunicamycin-induced, 15-18 h | inhibition, % at 10 µM | actives 3.8% (n = 220,000) | AID 2732, 2010;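 active = compounds that reduced the stress-induced luciferase reporter signal by more than about 70% of percent inhibition, limit read from the data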;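 also: 0% = tunicamycin plus vehicle and 100% = wells without tunicamycin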
* hit, by the source's call; . = no result given. The list is not random: actives were taken first. Their share in the collection is about 13%.

SMILES	WT yeast gro inh	L major viab	RAM inhibit	CHOP inh
O=c1c2ccccc2nnn1COc1ccc(Cl)cc1Br	-23.3	-3.0	1.8	7.7
NC(=O)CNC(=O)c1ccc(Cl)cc1	.	.	.	3.5
CCOC(=O)c1sc(NC(=O)Nc2ccccc2Cl)cc1C	33.8	79.8*	6.0	80.1*
CC(C)OC(=O)C(=O)NNc1ccccc1	72.2*	41.9	0.5	40.5
CC1(C)CCCC(C)(C)N1CC(O)COCCOc1ccc(Br)cc1 (stereo unspecified)	6.7	3.8	-0.7	9.6
CN(C)CCCN=Cc1c(O)n(Cc2ccccc2)c(=O)c2ccccc12	.	92.4*	2.7	38.6
COc1ccc(/C=C(\C#N)C(=O)OCC(=O)Nc2c(C)cccc2C(C)C)cc1	4.4	-5.6	3.5	52.6
COc1ccc(C(=O)CSc2nnc(CN3CCCCC3)n2-c2ccc(Cl)cc2)cc1OC	10.6	6.9	1.4	21.7
CC(C)c1ccc(/C=c2\sc3nc(-c4ccncc4)nn3c2=O)cc1	30.0	-4.5	-0.1	70.9*
O=C(O)CC/C(=C\c1ccccc1[N+](=O)[O-])c1nc2ccccc2s1	-8.8	-0.8	1.9	19.3
COc1cccc(SCc2noc(C(=O)NCc3ccccc3)c2C(=O)NCc2ccccc2)c1	.	.	.	-5.6
COc1ccc(OC)c(C2=NOC(C(=O)N3CCCc4ccccc43)C2)c1 (stereo unspecified)	-5.7	13.3	0.3	15.3
CCOC(=O)C(NC(=O)c1cccc(Cl)c1)(Nc1sc2c(c1C(N)=O)CCC2)C(F)(F)F (stereo unspecified)	12.4	26.1	1.2	28.3
Cc1nn(CCCC(=O)Nc2c(F)cc(F)cc2Br)c(C)c1[N+](=O)[O-]	1.5	8.2	1.1	-13.9
COc1cccc(/C=C/C(=O)OCC(=O)Nc2ccc(S(=O)(=O)N3CCCC3)cc2)c1	2.8	68.2*	9.8*	41.9
O=C(Cc1ccccc1Cl)NCCCn1ccnc1	-7.6	61.8*	-1.3	7.4
COc1ccccc1NC(=O)N(Cc1ccco1)Cc1cc2cc(C)cc(C)c2[nH]c1=O	27.9	63.1*	5.3	60.9
COc1ccc(/C=C2\SC(=S)N(CCCC(=O)NNC(=O)c3ccccc3O)C2=O)cc1	-6.8	-4.5	0.0	105.9*
O=C(CCCN1CCC(O)(c2cccc(C(F)(F)F)c2)CC1)c1ccc(F)cc1	.	.	.	-8.6
O=C(CCCOc1ccc(Cl)cc1Cl)N/N=C/c1ccccc1O	31.4	44.2	1.1	84.9*
CC(C)(C)N1OC2CC1c1nc3ccccc3n1C2 (stereo unspecified)	.	.	.	2.1
COc1ccc(CNS(=O)(=O)c2ccccc2Br)cc1	.	.	.	-19.8
CCc1cc2c(cc3c(=O)n(CC(=O)NCCCN4CC(C)CC(C)C4)ncn32)s1 (stereo unspecified)	10.0	84.5*	1.9	39.0
O=C(Oc1c(CN2CCOCC2)cc(Cl)c2cccnc12)c1ccccc1	-4.6	100.3*	1.4	3.9
CCOC(=O)CN1C(=O)CN(c2ccc(C)c(C)c2)C1=O	-17.2	24.2	0.4	-4.7
SMILES	WT yeast gro inh	L major viab	RAM inhibit	CHOP inh
O=[N+]([O-])c1cc(-c2ccc(/C=N/c3nc4ccccn4c3-c3ccco3)o2)ccc1Cl	-2.0	2.5	4.3	90.8*
COc1ccc(C(=O)/C=C/c2ccc(OC)c(O)c2)c(F)c1	-12.1	82.1*	-1.9	-25.9
CCc1ccc(C(C)NC(=O)/C=C/c2ccc(Br)cc2)cc1 (stereo unspecified)	31.7	-6.0	5.1	51.1
CC(NC(=O)COC(=O)/C=C/c1ccc([N+](=O)[O-])cc1)c1ccccc1 (stereo unspecified)	-14.1	-1.6	2.1	11.2
Cc1ccccc1NC(=O)Cn1nnc2c(cnn2-c2ccc(F)cc2)c1=O	4.4	-0.5	2.3	36.0
Cc1cc(OC(=O)N2CCCCC2)cc(C)c1Cl	33.8	-3.4	0.4	76.0*
CN1CCCN(Cc2ccc(Cl)cc2Cl)CC1	.	97.8*	0.7	19.0
Cc1cccc(OCc2nnc(SCC(=O)OC3CCCCC3)o2)c1	11.9	-10.3	10.2*	24.7
O=C1C=C(NCCN2CCOCC2)C(=O)c2cnccc21	3.9	99.3*	-0.3	21.9
CC1CC(NC(=O)C2(C)CC2(Cl)Cl)CC(C)(C)C1 (stereo unspecified)	11.6	54.5*	2.2	43.7
CC(C)(C)C1CCC2(CC1)NC(=S)N(c1ccccc1)N2 (stereo unspecified)	40.9	58.4*	2.6	-12.4
Cc1ccc(N(CC(=O)NCc2ccccc2Cl)S(=O)(=O)c2cccs2)cc1	6.7	1.9	2.1	31.5
COc1ccc(CCn2c(-c3ccc(C(C)(C)C)cc3)n[nH]c2=S)cc1OC	5.8	9.6	8.7*	-15.9
CC1(C)CC(=O)C(C2C3=C(CC(C)(C)CC3=O)OC3=C2C(=O)CC(C)(C)C3)=C(O)C1	.	.	.	3.0
CCOC(=O)c1c(Nc2ccc(Cl)cc2)sc(/C=C2\C=Nc3ccccc32)c1O	-3.1	-2.0	9.3*	76.2*
O=C(NC1CCCCC1)N1CCN(CCc2ccccc2)CC1	2.4	60.2*	0.2	9.2
CCOc1cc(OCC)nc(S(C)(=O)=O)n1	-22.0	7.6	1.3	-4.7
Cc1cccc(NC(=O)CN2C(=S)NC(C)(C)CC2C)c1 (stereo unspecified)	2.3	54.3*	0.1	30.1
Cc1cccc(N(CC(=O)NCc2ccco2)C(=O)CCC(=O)Nc2nccs2)c1	-29.6	30.1	1.6	14.0
C/C(=N\NC(=O)c1cccc(N/N=C(\C)c2cc(O)ccc2O)c1)c1cc(O)ccc1O	9.2	4.5	1.9	51.4
CC(OCCN1CCCC1)(c1ccc(F)cc1)c1ccc(F)cc1	17.9	100.1*	2.6	13.0
O=C(O)C(Cc1ccccc1-c1ccccc1)C(=O)O	.	.	.	-4.8
C=CCn1c(SCC(=O)Nc2sccc2C(N)=O)nc2ccccc2c1=O	-10.9	2.0	0.6	51.2
CCOC(=O)c1c(C)[nH]c(C(=O)OCC(=O)Nc2ccc(OC)c(Cl)c2)c1C	-0.3	0.4	1.9	87.0*
COc1cccc(CC(NC(C)=O)C(=O)NC2CCN(S(=O)(=O)c3ccc(C)cc3)CC2)c1OC (stereo unspecified)	-5.4	-6.1	0.2	-0.7
SMILES	WT yeast gro inh	L major viab	RAM inhibit	CHOP inh
N/C(=N\OC(=O)c1cc(-c2ccccc2)nc2ccccc12)c1ccccn1	66.2*	-0.8	0.7	74.1*
Cc1noc(C)c1COc1ccc(C(=O)Nc2cccnc2)cc1	-2.8	-2.1	2.2	8.3
Cc1cc(=O)oc2cc(N3C(=O)CC(Cc4ccccc4)C3=O)ccc12 (stereo unspecified)	7.1	-5.0	1.5	6.4
O=c1[nH]c(CN2CCN(Cc3ccc4c(c3)OCO4)CC2)nc2ccccc12	4.8	91.1*	-0.1	6.6
CCOc1ccc(Br)cc1C(=O)Nc1ccc(C(=O)NCC(C)C)cc1	-7.4	11.6	-0.3	82.6*
NC(=O)c1cnccn1	-4.8	13.3	-0.3	-1.3
